Assay results: PubChem BioAssay AID1782 (National Center for Advancing Translational Sciences (NCATS), 2009)
Results filed as inconclusive are left out. Calls of active or inactive are those of the source. Calls follow the shape of the dose curve; as a rule, active = well fitted curve in the direction sought with a large enough effect; inconclusive = small, poorly fitted or top-dose-only effect, or another doubt; inactive = no such curve, though single readings can be large or run the other way.

Biological target: Pyruvate kinase PKLR (Homo sapiens) (UniProt P30613)
Assay: Confirmation Concentration-Response Assay for Activators of Human Reticulocyte Pyruvate Kinase
Conditions: purified hPK-R, Kinase-Glo ATP luminescence, 1 h; series mostly up to 57.5 µM
Description: Confirmatory assay NIH Chemical Genomics Center [NCGC] Wael M. Rabeh, Lyudmila Nedyalkova and Hee-Wan Park [Structural Genomics Consortium, 100 College St. Toronto, Ontario, Canada] NCGC Assay Overview: Human pyruvate kinase reticulocyte (hPK-R) enzyme was supplied as a highly purified (>95% pure) preparation from Structural Genomics Consortium in Toronto (Ontario, Canada) and assayed for its ability to generate ATP from ADP using phosphoenolpyruvate (PEP) as a substrate. ATP generation was detected in a coupled reaction by luciferase-mediated luminescence, an ATP-dependent process. Pyruvate kinase substrates, PEP and ADP, were present in the assay at Km and approximately 10-fold below Km respectively. The enzyme was assayed at an intermediate level of activity to screen for both inhibitors and activators.
NCGC Assay Protocol Summary for R-isoform Three uL of substrate mix (at r.t.) in assay buffer (50 mM Imidazole pH7.2, 50 mM KCl, 7 mM MgCl2, 0.01% Tween 20, 0.05% BSA) was dispensed into white solid bottom 1,536 well microtiter plates so that the final concentrations of substrates in the assay were 0.1 mM ADP and 0.5 mM PEP. 23 nL of compound were delivered by a pin tool and 1 uL of enzyme mix (final concentration of 0.1 nM) in assay buffer (4 degree Celsius) was added. Plates were incubated at room temperature for 1 hour. Two uL of detection mix (Kinase-Glo, Promega; at 4 degree Celsius protected from light) was added and luminescence read by a ViewLux (Perkin Elmer) at 1 second exposure/plate. Data were normalized to the uninhibited (row 31). Additionally, a no enzyme and 5-fold enzyme control was dispensed in row 32, split equally between the two conditions.

Chain of Pyruvate kinase PKLR (Homo sapiens) (P30613 whole entry, looked up): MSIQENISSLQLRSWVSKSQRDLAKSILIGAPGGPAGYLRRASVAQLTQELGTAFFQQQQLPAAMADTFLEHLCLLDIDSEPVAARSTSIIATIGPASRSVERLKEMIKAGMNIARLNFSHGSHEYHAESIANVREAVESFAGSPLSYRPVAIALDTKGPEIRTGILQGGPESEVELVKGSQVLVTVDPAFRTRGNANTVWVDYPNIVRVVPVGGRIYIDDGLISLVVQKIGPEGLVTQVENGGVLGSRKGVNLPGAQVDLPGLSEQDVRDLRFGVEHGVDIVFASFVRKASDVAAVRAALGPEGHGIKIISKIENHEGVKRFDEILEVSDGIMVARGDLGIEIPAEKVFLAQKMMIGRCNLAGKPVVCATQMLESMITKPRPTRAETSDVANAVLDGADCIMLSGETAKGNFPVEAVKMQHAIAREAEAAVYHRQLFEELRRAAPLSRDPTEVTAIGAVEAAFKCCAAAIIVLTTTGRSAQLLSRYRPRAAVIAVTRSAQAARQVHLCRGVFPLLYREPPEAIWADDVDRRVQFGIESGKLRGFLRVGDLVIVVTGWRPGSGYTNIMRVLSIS

Potency, inactive:
Cc1cc2c(s1)c1cnn(Cc3ccc(C)c(F)c3F)c(=O)c1n2C
COc1ccc(S(=O)(=O)N2CCN(S(=O)(=O)c3ccc(OC)cc3)CC2)cc1
O=S(=O)(c1ccc(Cl)cc1)N1CCN(S(=O)(=O)c2ccc3c(c2)OCCO3)CC1
Cn1c2cc(C#N)sc2c2cnn(Cc3ccccc3F)c(=O)c21
COc1cc2c(s1)c1cnn(Cc3ccccc3F)c(=O)c1n2C
Cc1cc2c(s1)c1cnn(Cc3ccccc3F)c(=O)c1n2C(C)C
Cc1cc2c(s1)c1cnn(Cc3c(F)cccc3Cl)c(=O)c1n2C
Cc1cc2c(s1)c1cnn(Cc3ccc(C(F)(F)F)cc3F)c(=O)c1n2C
CCn1c2cc(C)sc2c2cnn(Cc3ccccc3F)c(=O)c21
O=S(=O)(NCCCCCNS(=O)(=O)c1c(F)cccc1F)c1ccc2c(c1)OCCO2
Cc1cc2c(s1)c1cnn(Cc3ccc(S(C)(=O)=O)cc3)c(=O)c1n2C
Cc1cc2c(s1)c1cnn(-c3ccccc3)c(=O)c1n2C
Cc1ccc(Cn2ncc3c4sc(C)cc4n(C)c3c2=O)cc1
Cn1c2cc(B(O)O)sc2c2cnn(Cc3ccccc3F)c(=O)c21
O=S(=O)(c1ccc(F)cc1)N1CCN(S(=O)(=O)c2ccc3c(c2)OCCO3)CC1
Cc1cc2c(s1)c1c(C)nn(Cc3ccccc3F)c(=O)c1n2C
COc1ccc(S(=O)(=O)N2CCN(S(=O)(=O)c3c(F)cccc3F)CC2)cc1
Cn1c2ccsc2c2ncn(Cc3ccccc3F)c(=O)c21
CCCc1cc(F)c(S(=O)(=O)N2CCN(S(=O)(=O)c3ccc4c(c3)OCCO4)CC2)cc1F
Cc1cc2[nH]c3c(=O)n(Cc4ccccc4F)ncc3c2s1
CCc1cc2c(s1)c1cnn(Cc3ccccc3F)c(=O)c1n2C
O=S(=O)(c1ccc2c(c1)OCCO2)N1CCN(S(=O)(=O)c2cccc[n+]2[O-])CC1
O=S(=O)(c1ccc2c(c1)OCO2)N1CCN(S(=O)(=O)c2c(F)cccc2F)CC1
